These results are taken from paper PMC5700166.

Numbering of substitutions follows the chain as printed.

Common to all, as to assay: protein-binding microarray (PBM); PBM: ~300 nM protein, 6 mM HEPES pH 7.8, 80 mM KCl, 0.5 mM EDTA, 0.5 mM EGTA, 6% glycerol, 35 ng/ul poly-dIdC, 1% milk, 1 h, room temperature; Ap Aiptasia and Nv Nematostella (sea anemones) / Co Capsaspora / Aq Amphimedon (sponge) / Dm Drosophila / Hu human; RHD is the Rel homology domain; high values mean tight binding
Holding throughout (conditions): dsDNA, one strand shown

For one assay, the target named is T1, GST-Ap-NF-kB RHD (Exaiptasia pallida (Aiptasia), UniProt A0A913YAJ5 2-422).
T1 sequence: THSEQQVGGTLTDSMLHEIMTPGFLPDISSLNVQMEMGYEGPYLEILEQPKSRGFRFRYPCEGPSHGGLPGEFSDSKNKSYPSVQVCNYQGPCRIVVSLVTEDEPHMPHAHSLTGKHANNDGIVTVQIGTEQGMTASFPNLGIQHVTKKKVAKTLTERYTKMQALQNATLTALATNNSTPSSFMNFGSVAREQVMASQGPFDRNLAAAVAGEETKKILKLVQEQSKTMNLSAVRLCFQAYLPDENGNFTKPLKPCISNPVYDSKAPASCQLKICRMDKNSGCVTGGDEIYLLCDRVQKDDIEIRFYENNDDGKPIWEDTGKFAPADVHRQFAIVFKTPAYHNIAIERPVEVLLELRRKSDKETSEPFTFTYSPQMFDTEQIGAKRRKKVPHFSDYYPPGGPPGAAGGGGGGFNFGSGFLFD

Assay [1] addresses T2, GST-Nv-NF-kB (Cys allele) (Nematostella vectensis, UniProt E5G601 2-411).
T2 sequence: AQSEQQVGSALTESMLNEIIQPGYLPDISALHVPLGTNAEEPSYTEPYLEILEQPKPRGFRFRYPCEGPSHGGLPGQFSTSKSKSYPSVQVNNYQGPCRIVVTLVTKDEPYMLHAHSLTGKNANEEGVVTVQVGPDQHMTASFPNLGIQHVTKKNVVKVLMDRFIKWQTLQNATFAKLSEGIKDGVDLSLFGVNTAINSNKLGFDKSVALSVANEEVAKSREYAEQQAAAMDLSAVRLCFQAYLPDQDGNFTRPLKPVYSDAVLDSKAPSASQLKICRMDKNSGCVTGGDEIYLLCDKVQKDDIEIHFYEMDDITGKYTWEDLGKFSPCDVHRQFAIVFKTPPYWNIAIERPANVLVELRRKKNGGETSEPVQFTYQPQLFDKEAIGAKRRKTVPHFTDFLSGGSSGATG

Assay [2] addresses T3, GST-Nv-NF-kB (Ser allele) (Nematostella vectensis, UniProt A7UNT2 2-411).
T3 sequence: T2 sequence with Q21R, C66S, S207N, E215Q, V217A, E225K, A268E, D399E

In the next assay the target is T4, GST-Co-NF-kB (Capsaspora owczarzaki, UniProt F1ARL5 200-546).
T4 sequence: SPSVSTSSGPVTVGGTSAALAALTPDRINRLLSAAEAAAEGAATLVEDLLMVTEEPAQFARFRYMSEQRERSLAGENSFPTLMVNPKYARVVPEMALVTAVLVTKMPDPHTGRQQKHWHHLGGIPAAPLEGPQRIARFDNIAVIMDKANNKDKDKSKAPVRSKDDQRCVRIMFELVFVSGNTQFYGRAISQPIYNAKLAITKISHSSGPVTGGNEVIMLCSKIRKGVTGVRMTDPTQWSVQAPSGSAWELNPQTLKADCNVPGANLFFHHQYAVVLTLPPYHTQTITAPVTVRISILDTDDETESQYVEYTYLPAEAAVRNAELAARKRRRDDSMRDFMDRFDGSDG

In the next assay the target is T5, GST-Dm-Relish (Drosophila melanogaster, UniProt Q94527 99-473).
T5 sequence: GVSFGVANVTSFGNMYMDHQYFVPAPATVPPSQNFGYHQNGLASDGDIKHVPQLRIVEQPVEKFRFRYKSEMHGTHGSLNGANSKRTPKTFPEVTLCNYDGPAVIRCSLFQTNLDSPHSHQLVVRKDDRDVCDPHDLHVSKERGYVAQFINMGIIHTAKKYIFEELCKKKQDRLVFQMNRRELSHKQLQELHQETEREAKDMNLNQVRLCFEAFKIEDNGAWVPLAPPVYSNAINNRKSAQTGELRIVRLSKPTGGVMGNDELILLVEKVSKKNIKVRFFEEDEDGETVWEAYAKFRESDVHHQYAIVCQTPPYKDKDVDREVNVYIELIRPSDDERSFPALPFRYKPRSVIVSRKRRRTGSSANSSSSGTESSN

In a further assay the target is T6, GST-Aq-NF-kB (Amphimedon queenslandica, UniProt A9Y5G7 2-389).
T6 sequence: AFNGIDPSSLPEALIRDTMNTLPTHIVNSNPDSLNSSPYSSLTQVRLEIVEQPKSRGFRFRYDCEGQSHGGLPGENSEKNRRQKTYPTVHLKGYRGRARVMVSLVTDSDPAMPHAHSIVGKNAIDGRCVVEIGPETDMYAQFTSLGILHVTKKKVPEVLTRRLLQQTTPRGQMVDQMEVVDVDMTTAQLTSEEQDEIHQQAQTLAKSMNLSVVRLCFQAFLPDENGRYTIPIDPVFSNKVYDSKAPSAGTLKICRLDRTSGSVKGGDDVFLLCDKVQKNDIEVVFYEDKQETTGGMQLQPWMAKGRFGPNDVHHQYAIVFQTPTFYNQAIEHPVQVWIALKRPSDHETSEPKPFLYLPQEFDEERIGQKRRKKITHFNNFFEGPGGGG

For a further assay, the target named is GST-Hu-p50 (Homo sapiens, UniProt P19838 7-356).
Sequence of GST-Hu-p50 (P19838 7-356): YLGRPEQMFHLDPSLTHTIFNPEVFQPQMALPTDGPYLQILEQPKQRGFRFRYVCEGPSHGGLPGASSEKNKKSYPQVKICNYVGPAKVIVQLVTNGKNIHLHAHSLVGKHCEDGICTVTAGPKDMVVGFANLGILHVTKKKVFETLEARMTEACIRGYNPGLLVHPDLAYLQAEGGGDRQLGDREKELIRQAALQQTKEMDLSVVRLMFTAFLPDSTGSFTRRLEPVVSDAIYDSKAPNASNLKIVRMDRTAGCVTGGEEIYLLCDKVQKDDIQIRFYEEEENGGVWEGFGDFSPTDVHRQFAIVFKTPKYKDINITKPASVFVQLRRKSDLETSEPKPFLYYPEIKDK

On to “CCGATTAACATCAAGGGGGGAATTGATGTTAATCGGGTCTTGATTCGCTTGACGCTGCTG”, for which the binding signal with GST-Ap-NF-kB RHD was found to be 7.34 z-score; in assay [1], 7.02 z-score; in assay [2], 7.25 z-score; with GST-Co-NF-kB, 7.24 z-score; in the assay with GST-Dm-Relish, 5.11 z-score; with GST-Aq-NF-kB, 5.89 z-score. This sequence also yielded a binding signal with GST-Hu-p50 of 6.3 z-score.
As to “CCGATTAACATCAATTCCCACCCTGATGTTAATCGGGTCTTGATTCGCTTGACGCTGCTG”, the binding signal with GST-Ap-NF-kB RHD turned out to be 2.43 z-score; in assay [1], 2.6 z-score; in assay [2], 2.72 z-score; with GST-Co-NF-kB, 3.21 z-score; in the assay with GST-Dm-Relish, 2.33 z-score; with GST-Aq-NF-kB, 2.03 z-score. This sequence had a binding signal with GST-Hu-p50 of 2.02 z-score.
Regarding “CCGATTAACATCAGGAAATCCCCTGATGTTAATCGGGTCTTGATTCGCTTGACGCTGCTG”, the binding signal was 10.8 z-score with GST-Ap-NF-kB RHD; 12.1 z-score in assay [1]; 12.5 z-score in assay [2]; 4.46 z-score with GST-Co-NF-kB; 10.3 z-score in the assay with GST-Dm-Relish; 10.9 z-score in the assay with GST-Aq-NF-kB. Also, the binding signal with GST-Hu-p50 stood at 8.31 z-score.
As to “CCGATTAACATCATTAGGGGAAGTGATGTTAATCGGGTCTTGATTCGCTTGACGCTGCTG”, the binding signal with GST-Ap-NF-kB RHD came to 4.61 z-score; in assay [1], 5.4 z-score; in assay [2], 7.61 z-score; with GST-Co-NF-kB, 3.41 z-score; in the assay with GST-Dm-Relish it was 2.36 z-score; in the assay with GST-Aq-NF-kB, 4.57 z-score. The same sequence registered a binding signal with GST-Hu-p50 of 5.39 z-score.
Turning to “CCGATTAACATCAGGGGGAATCATGATGTTAATCGGGTCTTGATTCGCTTGACGCTGCTG”, the binding signal with GST-Ap-NF-kB RHD amounted to 8.02 z-score; in assay [1] it was 7.33 z-score; in assay [2], 8.26 z-score; with GST-Co-NF-kB, 8.51 z-score; with GST-Dm-Relish, 6.2 z-score; with GST-Aq-NF-kB it was 5.7 z-score. The binding signal with GST-Hu-p50 is 6.66 z-score.
Consider “CCGATTAACATCACAGAATTCCCTGATGTTAATCGGGTCTTGATTCGCTTGACGCTGCTG”, for which the binding signal with GST-Ap-NF-kB RHD amounted to 5.09 z-score; in assay [1] it was 6.44 z-score; in assay [2], 6.81 z-score; with GST-Co-NF-kB it was 3.6 z-score; in the assay with GST-Dm-Relish it was 4.28 z-score; with GST-Aq-NF-kB, 5.42 z-score. For the same sequence, the binding signal with GST-Hu-p50 was determined as 4.93 z-score.
Turning to “CCGATTAACATCACAAAAGCCCCTGATGTTAATCGGGTCTTGATTCGCTTGACGCTGCTG”, the binding signal with GST-Ap-NF-kB RHD was determined as 6.25 z-score; in assay [1], 8.09 z-score; in assay [2] it was 7.4 z-score; with GST-Co-NF-kB it was 1.08 z-score; in the assay with GST-Dm-Relish, 6.85 z-score; in the assay with GST-Aq-NF-kB, 7.27 z-score. The same sequence came in with a binding signal with GST-Hu-p50 of 6.34 z-score.
As to “CCGATTAACATCAGGGACCCCCCTGATGTTAATCGGGTCTTGATTCGCTTGACGCTGCTG”, the binding signal in the assay with GST-Ap-NF-kB RHD amounted to 8.29 z-score; in assay [1] it was 5.59 z-score; in assay [2] it was 4.4 z-score; with GST-Co-NF-kB, 2.66 z-score; with GST-Dm-Relish, 9.78 z-score; in the assay with GST-Aq-NF-kB it was 8.21 z-score. In the assay with GST-Hu-p50, this sequence registered a binding signal of 5.07 z-score.
For “CCGATTAACATCAGGACCCCCCCTGATGTTAATCGGGTCTTGATTCGCTTGACGCTGCTG”, the binding signal with GST-Ap-NF-kB RHD was 7.35 z-score; in assay [1] it was 4.56 z-score; in assay [2], 3.23 z-score; with GST-Co-NF-kB it was 2.94 z-score; in the assay with GST-Dm-Relish, 6.37 z-score; in the assay with GST-Aq-NF-kB, 7.44 z-score. This sequence also returned a binding signal with GST-Hu-p50 of 4.44 z-score.
Take “CCGATTAACATCAGGGGGAATAATGATGTTAATCGGGTCTTGATTCGCTTGACGCTGCTG”: the binding signal is 7.08 z-score in the assay with GST-Ap-NF-kB RHD; 7.85 z-score in assay [1]; 8.87 z-score in assay [2]; 10.1 z-score with GST-Co-NF-kB; 4.96 z-score with GST-Dm-Relish; 5.33 z-score in the assay with GST-Aq-NF-kB. Also, in the assay with GST-Hu-p50, the binding signal worked out at 6.75 z-score.
With “CCGATTAACATCAGGGAATACCCTGATGTTAATCGGGTCTTGATTCGCTTGACGCTGCTG”, the binding signal stood at 8.89 z-score in the assay with GST-Ap-NF-kB RHD; 11.2 z-score in assay [1]; 8.44 z-score in assay [2]; 3.79 z-score in the assay with GST-Co-NF-kB; 9.63 z-score with GST-Dm-Relish; 10.2 z-score with GST-Aq-NF-kB. In the assay with GST-Hu-p50, this sequence returned a binding signal of 6.01 z-score.
“CCGATTAACATCAAGATTTCCCCTGATGTTAATCGGGTCTTGATTCGCTTGACGCTGCTG”: the binding signal was determined as 8.78 z-score with GST-Ap-NF-kB RHD; 10.4 z-score in assay [1]; 13.2 z-score in assay [2]; 9.09 z-score with GST-Co-NF-kB; 6.87 z-score in the assay with GST-Dm-Relish; 7.44 z-score in the assay with GST-Aq-NF-kB. Also, the binding signal in the assay with GST-Hu-p50 stood at 7.38 z-score.
